Laboratory results reported in PubChem BioAssay AID1117361 (Southern Research Institute, 2015).
The whole screen tested about 3,600 compounds, of which about 900 (25%) were called active. How the calls were made is not given here. The list is a sample of the results. Measured potencies and affinities stand elsewhere.

target: Protein Tat (Human immunodeficiency virus type 1 group M subtype B (isolate HXB2)) (UniProt P04608); experiment: HIV-1 Tat–TAR interaction blockers – biochemical, fluorescence polarization, FAM-labeled TAR RNA, counter-screen for Vif-APOBEC3G degradation inhibitor project, dose response (AID 1117361); details: Tat-TAR RNA binding; series mostly up to 100 µM

Row | SMILES | outcome
1 | Cc1cc(C)c(C)c(S(=O)(=O)N2C(=S)NC(=O)C2C(C)C)c1C (stereo not given) | inactive
2 | Cc1cc(Oc2ccc(-c3ccccc3)cc2)n2ncnc2n1 | inactive
3 | CCn1c(SCC(=O)NCc2ccc3c(c2)OCO3)nnc1-c1cccs1 | inactive
4 | CCOC(=O)C/C(C)=N\Nc1ccc([N+](=O)[O-])cc1[N+](=O)[O-] | inactive
5 | COc1cccc(CNCC(=O)Nc2ccc(N3CCOCC3)cc2)c1 | inactive
6 | O=S(=O)(c1cccc(C(F)(F)F)c1)N1CCN(c2ccccc2)CC1 | inactive
7 | CN(C)S(=O)(=O)c1ccc(NC(=O)N2CCN(c3cccc(C(F)(F)F)c3)CC2)cc1 | inactive
8 | O=C(c1ccc(N2CCN(C3CC(=O)N(c4ccc(F)cc4)C3=O)CC2)cc1)c1cccnc1 (stereo not given) | inactive
9 | C=CCOc1c(Br)cc(CNn2nnnc2N)cc1OCC | inactive
10 | O=C(O)CN1C(=O)COc2cc(S(=O)(=O)N3CCCC3)ccc21 | inactive
11 | O=C(c1cc(Cl)ccc1Cl)N1CCN(c2ccccn2)CC1 | inactive
12 | Clc1ccc(-c2cnc(Oc3ccccc3)nc2)cc1 | inactive
13 | O=C(CNS(=O)(=O)c1ccc(Br)s1)N1CCCC1 | inactive
14 | CCCCCC(=O)Nc1nnn(CCC)n1 | inactive
15 | Cc1ccc(-n2nc(-c3ccc(N)cc3)cc2N)cc1 | inactive
16 | CCOCC(=O)Nc1ccc(C)c(Cl)c1 | inactive
17 | Cc1ccc(S(=O)(=O)Nc2cc(NC(=O)CN3CCOCC3)ccc2Cl)cc1 | inactive
18 | CCOC(=O)N1CCN(C(=O)c2cnn(-c3ccccc3)c2NC(=O)c2ccccc2F)CC1 | inactive
19 | Cc1ccc(C=Nc2ccccc2C(N)=O)s1 | inactive
20 | O=C(Nc1ccc(F)cc1F)NC1CCN(S(=O)(=O)c2ccc(F)cc2)CC1 | inactive
21 | Cc1nc(-c2noc(-c3ccccc3Cl)n2)c(C(F)(F)F)o1 | inactive
22 | O=C(Cn1cncn1)N/N=C/c1ccccc1Cl | inactive
23 | CCOc1cccc(-c2cc(=O)[nH][nH]2)c1 | inactive
24 | Cc1csc(NC(=O)C(NS(=O)(=O)c2ccc(Br)s2)c2ccccc2)n1 (stereo not given) | inactive
25 | CCOC(=O)c1c(C)[nH]c(C(=O)OCC(=O)Nc2sc(C(=O)N(C)C)c(C)c2C(=O)OCC)c1C | inactive
26 | CC(=O)c1c(C)[nH]c(C(=O)OCC(=O)C(C)(C)C)c1C | inactive
27 | CCCOc1ccc2oc(=O)c3c(c2c1)CCCN3C(=O)CN1CCc2ccccc2C1 | inactive
28 | COC1=CC(=O)C(C2CC(=O)c3c(O)cc(O)cc3O2)=CC1=O (stereo not given) | inactive
29 | COc1cc(Cl)c(C)cc1NC(=O)COc1cc(C)nc(C(C)C)n1 | inactive
30 | O=C(CCC(=O)N1CCN(S(=O)(=O)c2ccccc2)CC1)NC1CCCc2ccccc21 (stereo not given) | inactive
